Hit rate of the full screen: of about 39,000 compounds, about 500 (1.3%) were called active. For the sample, actives were picked, then their nearest neighbours and some compounds at random.

In the assay the test system is S. aureus RN4220. In words: growth inhibition call (relative growth <= 0.2). The note with it: 50 µM.
In the case of `CN(C)CCN1C[C@@H]2CN(C(=O)c3cnc[nH]3)C[C@H]2C1=O`, the growth inhibition call was “inactive”. Take `NCCn1cccn1`: the growth inhibition call was “inactive”. Consider `CCCN1C[C@H](C)[C@@H](O)[C@](C)(O)[C@@H](CC)OC(=O)[C@H](C)[C@@H](O[C@H]2C[C@@](C)(OC)[C@@H](O)[C@H](C)O2)[C@H](C)[C@@H](O[C@@H]2O[C@H](C)C[C@H](N(C)C)[C@H]2O)[C@](C)(O)C[C@H]1C`, for which the growth inhibition call is “active”. With `C[N+](C)(CCOc1ccccc1)Cc1ccccc1.O=C(O)c1cc2ccccc2c(Br)c1O`, the growth inhibition call was “inactive”. As for `O=c1cc(-c2ccccc2O)oc2cc(O)ccc12`, the growth inhibition call is “inactive”.

Turning to `C[C@@H]1CN([C@H](C)CO)C(=O)c2c(c3ccccc3n2C)-c2ccccc2CO[C@H]1CN(C)S(C)(=O)=O`, the growth inhibition call is “inactive”. For the compound `O=C(C[C@H]1C=C[C@H](NC(=O)c2cccc(F)c2)[C@@H](CO)O1)NCCN1CCCC1`, the growth inhibition call is “inactive”. In the case of `COc1ccc(S(=O)(=O)Nc2cccc3c2O[C@@H](CN(C)S(=O)(=O)c2cn(C)cn2)[C@@H](C)CN([C@H](C)CO)C3=O)cc1`, the growth inhibition call was “inactive”.

With `O=c1c(O)nnc2n1CCN2c1ccccc1`, the growth inhibition call was “inactive”. As to `C=C[C@]1(C)C[C@@H](OC(=O)CS[C@@H]2C[C@H]3CC[C@@H](C2)N3C)[C@]2(C)[C@H](C)CC[C@]3(CCC(=O)[C@H]32)[C@@H](C)[C@@H]1O`, the growth inhibition call was “active”. On to `CC(=O)OCC1=C(C(=O)[O-])N2C(=O)C(NC(=O)CSc3ccncc3)C2SC1.[Na+]` (stereo not drawn), for which the growth inhibition call is “active”. As for `O=C(N[C@H](c1ccc(F)cc1)c1ccc2ccccc2n1)C1CCN(Cc2ccc(Oc3ccccc3)cc2)CC1`, the entry is “inactive”.

For `COc1cccc(NC(=O)N[C@H]2C=C[C@@H](CC(=O)N3CCN(C)CC3)O[C@@H]2CO)c1`, the growth inhibition call was “inactive”. For `CS(=O)(=O)N1CCn2cc(Cn3cncn3)nc2C1`, the growth inhibition call is “inactive”. In the case of `CCN(CC)CCOc1ccc(C(=C(Cl)c2ccccc2)c2ccccc2)cc1.O=C(O)CC(O)(CC(=O)O)C(=O)O` it was “inactive”; in that of `COC(=O)[C@@H]1N2C(=O)[C@@H](N3C[C@](C)(OC)O[C@@H](Cc4ccccc4)[C@H]3/C=C/C3CC3)[C@H]2SC1(C)C`, “inactive”; in that of `C[C@@H]1CN([C@@H](C)CO)C(=O)CCCn2cc(nn2)CO[C@@H]1CN(C)Cc1ccc(C(=O)Nc2ccccc2N)cc1`, “inactive”. Consider `COc1ccc(S(=O)(=O)N(C)C[C@@H]2Oc3cc(C4=CCCC4)ccc3S(=O)(=O)N([C@@H](C)CO)C[C@@H]2C)cc1`, for which the growth inhibition call is “inactive”. Take `O=C1OC(CN2CCOCC2)CN1N=Cc1ccc([N+](=O)[O-])o1` (stereo not drawn): the growth inhibition call is “active”. With `O=C(C[C@@H]1CC[C@H]2[C@@H](COC[C@H](O)CN2C(=O)Nc2cc(Cl)cc(Cl)c2)O1)N1CCOCC1`, the growth inhibition call was “inactive”. As for `C[C@H]1CN([C@@H](C)CO)S(=O)(=O)c2ccc(C#Cc3ccccc3)cc2O[C@H]1CN(C)C(=O)c1ccccn1`, the growth inhibition call was “inactive”. In the case of `C[C@H](CO)N1C[C@H](C)[C@H](CN(C)Cc2ccc(-c3ccccc3)cc2)Oc2c(NC(=O)C3CC3)cccc2C1=O` it was “inactive”. For `CC1CCC2(C)C(C=O)=CCCC2C1(C)CC1OC(O)C(=O)C12CO2` (stereo not drawn), the growth inhibition call was “active”. In the case of `Cc1ccc(S(=O)(=O)N(C)C[C@H]2OCCCC[C@H](C)Oc3ccc(NC(=O)NC4CCCCC4)cc3C(=O)N([C@H](C)CO)C[C@@H]2C)cc1`, the growth inhibition call is “inactive”. With `O=C(NOC[C@H](O)CO)c1cc(Br)c(F)c(F)c1Nc1ccc(I)cc1F`, the growth inhibition call is “inactive”. As for `CCCC1CC(C(=O)NC(C(C)O)C2OC(SC)C(O)C(O)C2O)N(C)C1.Cl` (stereo not drawn), the entry is “active”; as for `C[C@H](CO)N1C[C@H](C)[C@H](CN(C)S(=O)(=O)c2ccc3ccccc3c2)OCc2cnnn2CCCC1=O`, “inactive”. In the case of `O=C(Nc1ccccc1)c1ccccc1` it was “inactive”; in that of `C[C@H](CO)N1C[C@H](C)[C@H](CN(C)S(=O)(=O)c2cn(C)cn2)Oc2c(NS(=O)(=O)c3ccc(F)cc3)cccc2C1=O`, “inactive”.

Turning to `Cc1ccc2sc(N(CCCN(C)C)C(=O)c3ccc(S(=O)(=O)N(C)C4CCCCC4)cc3)nc2c1C`, the growth inhibition call was “active”.

Take `Cc1ccc(NC(=O)c2ccc(CN3CC[C@H](N(C)C)C3)c(C(F)(F)F)c2)cc1Nc1nccc(-c2cncnc2)n1`: the growth inhibition call is “inactive”.

Regarding `Cc1c2oc3c(C)ccc(C(=O)N[C@@H]4C(=O)N[C@@H](C(C)C)C(=O)N5CCC[C@H]5C(=O)N(C)CC(=O)N(C)[C@@H](C(C)C)C(=O)O[C@@H]4C)c3nc-2c(C(=O)N[C@@H]2C(=O)N[C@@H](C(C)C)C(=O)N3CCC[C@H]3C(=O)N(C)CC(=O)N(C)[C@@H](C(C)C)C(=O)O[C@@H]2C)c(N)c1=O`, the growth inhibition call was “active”.

For the compound `OC[C@@H]1CCCCN1`, the growth inhibition call is “inactive”. Regarding `NCc1nnnn1-c1ccccc1`, the growth inhibition call is “inactive”. As for `CN(C)c1ccc(O)c2c1C[C@H]1C[C@H]3[C@H](N(C)C)C(=O)[C@@H](C(N)=O)C(=O)[C@@]3(O)C(=O)[C@H]1C2=O`, the entry is “active”; as for `C[C@@H]1CN([C@@H](C)CO)C(=O)c2cccc(NC(=O)Nc3ccc(C(F)(F)F)cc3)c2O[C@H]1CN(C)C(=O)NC1CCCCC1`, “inactive”.

For the compound `C[C@@H]1CCCCO[C@@H](CN(C)Cc2ccc(C(=O)O)cc2)[C@H](C)CN([C@H](C)CO)C(=O)c2cc(NC(=O)Nc3ccc(F)cc3)ccc2O1`, the growth inhibition call was “inactive”.

In the case of `CCCCCCCCC=CCCCCCCCC(=O)[O-].[NH3+]CCO`, the growth inhibition call is “inactive”.

Consider `C[C@H]1CN([C@@H](C)CO)C(=O)Cc2cc(NS(=O)(=O)c3cn(C)cn3)ccc2O[C@H]1CN(C)C(=O)NC1CCCCC1`, for which the growth inhibition call is “inactive”.

Regarding `COC(=O)c1c(C)c2c(c(C)c1OC)OC(=O)c1c(C)c(Cl)c(OC)c(Cl)c1O2`, the growth inhibition call is “inactive”. For `O=C(C[C@@H]1CC[C@H]2[C@@H](COC[C@@H](O)CN2C(=O)Nc2cc(Cl)cc(Cl)c2)O1)N1CCOCC1`, the growth inhibition call was “active”. Consider `COc1ccc(NC(=O)Nc2ccc3c(c2)CC(=O)N([C@@H](C)CO)C[C@H](C)[C@H](CN(C)S(=O)(=O)c2c(C)noc2C)O3)cc1`, for which the growth inhibition call is “inactive”.

As for `COc1cc(CN)cc(OC)c1OC`, the growth inhibition call is “inactive”.

(Values after the antibiotic and cytotoxicity screens of Wong et al. (2023).)
